{
  "source": "PubChem BioAssay (NCATS)",
  "note": "Records with an inconclusive call do not appear. Activity calls are given as the source filed them. Calls follow the shape of the dose curve; as a rule, active = well fitted cell-killing curve with a large enough effect; inconclusive = small, poorly fitted or top-dose-only effect; inactive = flat fitted curve, though single readings scatter. % is scaled to controls: 0 for no effect and ±100 for the full control effect; potency is read from the fitted curve at half-maximal effect.",
  "data": [
    {"assay": "Cell Viability - LYMP2-017 (AID 972); also: nearly all actives have a fitted effect of over 55% in size", "settings": "LYMP2-017 lymphoblastoid cell viability; series mostly up to 92.2 µM; activity change, negative = cytotoxicity: at the top concentration", "text": "NIH Chemical Genomics Center [NCGC]\nNIH Molecular Libraries Screening Centers Network [MLSCN]\nNational Institutes of Environmental Health Sciences [NIEHS]\nNational Toxicology Program [NTP]\nWe have developed a 1536-well cell-based assay for quantitative high throughput screening (qHTS) against a number of cell lines to determine in vitro cytotoxicity of small molecules. This particular assay uses a human lymphoblastoid cell line (LYMP2-017) purchased from Coriell Institute for Medical Research.\nNCGC Assay Protocol Summary:\nThe CellTiter-Glo luminescent cell viability assay (Promega) is a homogeneous method to measure the number of viable cells in culture. The end point readout of this assay is based on quantitation of intracellular ATP, an indicator of metabolic activity, using the luciferase reaction. Luciferase catalyzes the oxidation of beetle Luciferin to oxyluciferin and light in the presence of ATP. The luminescent signal is proportional to amount of ATP present.\nUsing the CellTiter-Glo luminescent cell viability assay, the amount of cellular ATP was measured in the lymphoblastoid cell line with complete culture medium following compound treatment for 24 hours. The assay was performed in opaque white Kalypsys 1536-well plates. In the screen, tetraoctylammonium bromide was used as positive control. Library compounds were measured for their ability to cause acute toxicity in the cell line, as reflected by a decrease in intracellular ATP levels, in a concentration-dependent manner. […] AC50 values were determined from concentration-response data modeled with the standard Hill equation.\nqHTS protocol for CellTiter Glo lymphoblastoid cellular assay\n[Step] [Parameter] [Value] [Description]\n1. Reagent; 5 uL; 2500 lymphoblastoid cells/well\n2. Time; 5 hr; 37 C incubation\n4. Controls; 23 nL; Tetraoctylammonium bromide 6.4pM to 92 uM\n5. Time; 24 hr; 37 C incubation\n6. Reagent; 5 uL; CellTiter Glo reagent\n7. Time; 30 min; Room Temperature\n8. Detection; Luminescence; Viewlux plate reader\nKeywords: cell viability, cytotoxicity, lymphoblastoid cell line, luminescence, NTPHTS, NTPHTS_NCGC, NIEHS, DSSTox, MLSMR, MLSCN, NIH Roadmap, qHTS, NCGC", "values": [
      {"smiles": "CCCCCCCCCCCCOS(=O)(=O)O", "Potency": "inactive"},
      {"smiles": "Cc1cc(CC(=O)O)n(C)c1C(=O)c1ccc(Cl)cc1", "activity change, negative = cytotoxicity": "-0.581% (inactive)"},
      {"smiles": "NC(=O)c1ncn([C@@H]2O[C@H](CO)[C@@H](O)[C@H]2O)n1", "activity change, negative = cytotoxicity": "-25.1% (inactive)"},
      {"smiles": "NCCNCCNCCNCCN", "activity change, negative = cytotoxicity": "-19.5% (inactive)"},
      {"smiles": "CC12CCC(CC1)C(C)(C)O2", "activity change, negative = cytotoxicity": "-5.85% (inactive)"},
      {"smiles": "Nc1ccc(S(=O)(=O)Nc2nccs2)cc1", "activity change, negative = cytotoxicity": "-27.2% (inactive)"},
      {"smiles": "CC1(C)[C@@H]2CC[C@@]1(C)C(=O)C2", "activity change, negative = cytotoxicity": "1.3% (inactive)"},
      {"smiles": "Oc1cccc(O)c1", "activity change, negative = cytotoxicity": "-18.3% (inactive)"},
      {"smiles": "NCCNCCNCCN", "activity change, negative = cytotoxicity": "-13.3% (inactive)"},
      {"smiles": "Cc1cc2nc3c(=O)[nH]c(=O)nc-3n(C[C@H](O)[C@H](O)[C@H](O)CO)c2cc1C", "activity change, negative = cytotoxicity": "0.424% (inactive)"},
      {"smiles": "C[C@]12C[C@H](O)[C@H]3[C@@H](CCC4=CC(=O)CC[C@@]43C)[C@@H]1CC[C@@H]2C(=O)CO", "activity change, negative = cytotoxicity": "-20.8% (inactive)"},
      {"smiles": "Cc1c(O)cccc1C(=O)N[C@@H](CSc1ccccc1)[C@H](O)CN1C[C@H]2CCCC[C@H]2C[C@H]1C(=O)NC(C)(C)C", "Potency": "50.1 µM (active)"},
      {"smiles": "CCCCOC(=O)c1ccc(O)cc1", "activity change, negative = cytotoxicity": "0.847% (inactive)"},
      {"smiles": "COc1ccccc1O", "Potency": "inactive"},
      {"smiles": "O=C1c2c(O)cccc2Cc2cccc(O)c21", "activity change, negative = cytotoxicity": "-8.3% (inactive)"},
      {"smiles": "[Cl][In]([Cl])[Cl]", "activity change, negative = cytotoxicity": "-13.3% (inactive)"}
    ]}
  ]
}
